Measurements taken from PubChem BioAssay AID1209 (Sanford-Burnham Center for Chemical Genomics, 2008).
The campaign covered roughly 190,000 compounds. About 810 (0.43%) were called active. No stated cut-off is given here; in the data, active means inhibition above about 50%; inactive means the rest. Many of the other results were omitted from the sample, so actives are more common in it than they were.

The compounds below were run against Mannose-6-phosphate isomerase (Homo sapiens) (UniProt P34949) (assay: MPI enzyme activity inhibition – biochemical, fluorescence intensity, coupled assay, primary screen (AID 1209;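 further: plate controls were DMSO vehicle for no effect and wells lacking substrate for full effect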)). Details: purified PMI enzyme, at 20 µM, stronger effect = higher value.
Mannose-6-phosphate isomerase (Homo sapiens), sequence (P34949 whole entry, looked up): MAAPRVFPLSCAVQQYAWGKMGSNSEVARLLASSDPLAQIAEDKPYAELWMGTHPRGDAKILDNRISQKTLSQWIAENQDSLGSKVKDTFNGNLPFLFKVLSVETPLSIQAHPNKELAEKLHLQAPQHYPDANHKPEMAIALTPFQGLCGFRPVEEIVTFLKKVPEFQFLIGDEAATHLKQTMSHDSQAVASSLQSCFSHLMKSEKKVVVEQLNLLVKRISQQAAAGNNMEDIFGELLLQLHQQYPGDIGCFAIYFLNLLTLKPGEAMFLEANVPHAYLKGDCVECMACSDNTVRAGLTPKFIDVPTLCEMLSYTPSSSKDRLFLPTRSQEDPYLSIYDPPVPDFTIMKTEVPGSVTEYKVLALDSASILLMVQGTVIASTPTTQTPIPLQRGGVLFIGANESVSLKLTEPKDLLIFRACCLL

SMILES | inhibition
O=C(OC(C(=O)NCc1ccco1)C(OC(=O)c1ccccc1)C(=O)NCc1ccco1)c1ccccc1 (centres undefined) | -6.4% (inactive)
Cn1c(=O)oc2cc(S(=O)(=O)N3CCC(C(=O)NCc4ccc(F)cc4)CC3)ccc21 | 4.5% (inactive)
O=C(O)c1ccc(Nc2ncnc3c2cnn3Cc2ccccc2)cc1 | 7.1% (inactive)
O=C(C(=O)N1CCN(c2ccc(F)cc2)CC1)N1CCCCC1 | 9.4% (inactive)
CC1CCCN(Cc2c(O)ccc3c(=O)c(-c4nc5ccccc5s4)c(N)oc23)C1 (centres undefined) | 6.9% (inactive)
O=C(COc1cccc2cccnc12)Nc1ccccc1 | -7.8% (inactive)
CC(C)CCn1c(=O)c(C(=O)N/N=C/c2cccc(F)c2)c(O)c2ccccc21 | -3.7% (inactive)
Nn1cnnc1N/N=C\c1ccc(-c2ccccc2[N+](=O)[O-])o1 | 82.5% (active)
COc1cc(C(=S)N2CCN(c3cccc(Cl)c3)CC2)ccc1O | 58.8% (active)
CCOC(=O)C1CCN(Cc2c(O)ccc3ccccc23)CC1 | 28.5% (inactive)
CC(C)CC(=O)N1CCN(Cc2ccc3c(c2)OCO3)CC1 | 3.6% (inactive)
CCC1(c2ccccc2)NC(=O)N(Cc2ccc(C(=O)OC)cc2)C1=O (centres undefined) | 4.1% (inactive)
CCOC(=O)C1=C(C)Nc2ccccc2N=C1NC(=O)Cc1ccc(OC)cc1 | 1.1% (inactive)
C#CCOCCOCCOCCNc1nc(N2CCN(C(=O)C([C@@H](C)CC)n3cc(C(N)Cc4ccc(O)cc4)nn3)CC2)nc(N2CCN(C(=O)[C@H](CCC(=O)O)n3cc(C(N)CC(C)C)nn3)CC2)n1 (some centres undefined) | -18.6% (inactive)
O=C1SC(SC(=Nc2ccccc2)Nc2ccccc2)C(=O)N1c1ccccc1 (centres undefined) | -11.6% (inactive)
CC(C(=O)N1CCCCC1)n1sc2ccccc2c1=O (centres undefined) | -2.6% (inactive)
COCc1cc(CN2CCCC2)c(O)c2ncccc12 | 41% (inactive)
CC1(C)CC(=O)c2c(oc3cc(O)c(O)cc23)C1 | 47.6% (inactive)
O=C(/C=C/c1ccc(S(=O)(=O)N2CCOCC2)cc1)NC(=S)NCCCn1ccnc1 | -0.5% (inactive)
CCCN(CC1CC1)c1nc(N)c2c(N)nc(OC)cc2c1C#N | 47.8% (inactive)
C/C(=N\O)C(=O)C(CN1CCCCC1)CN1CCCCC1 | 52.4% (active)
Cc1ccc(Nc2c([N+](=O)[O-])c(=O)n(C)c3ccccc23)cc1 | 3.9% (inactive)
S=C(Nc1cccc(Cl)c1)Nc1cccc2cnccc12 | 57.2% (active)
Cc1ccc(N/C=C/C(=O)c2sc(-c3ccccc3)nc2C)cc1 | 14.3% (inactive)
O=C(O)c1ccc(/C=C/c2nc3sc4c(c3c(=O)[nH]2)CCC4)cc1 | -3.7% (inactive)

SMILES | inhibition
CCc1nn(C(C)C(=O)N2CCN(Cc3ccccc3)CC2)c(=O)c2cc3occc3n12 (centres undefined) | 16.5% (inactive)
CSc1ccc(/C=N/n2c(Cc3ccc(Br)cc3)n[nH]c2=S)cc1 | 14.5% (inactive)
NS(=O)(=O)c1ccc(CNC(=S)NCc2ccc(Cl)cc2)cc1 | 6.3% (inactive)
C[C@@H]1O[C@@H](Oc2c(-c3cc(O)c(O)c(O)c3)oc3cc(O)cc(O)c3c2=O)[C@H](O)[C@H](O)[C@H]1O | 65.7% (active)
CCCCCn1c(NC(=O)c2ccco2)c(S(=O)(=O)c2ccc(C)cc2)c2nc3ccccc3nc21 | 20% (inactive)
COc1ccccc1N1CCN(C(=O)C2CCN(S(=O)(=O)N3CCOCC3)CC2)CC1 | -6.6% (inactive)
CCCCOc1ccc(CSc2nnc(C)n2N)cc1[N+](=O)[O-] | -8.7% (inactive)
O=c1cc(-c2ccc(O)c(O)c2)oc2cc(O)c(C3OC(CO)C(O)C(O)C3O)c(O)c12 (centres undefined) | 45.4% (inactive)
C=CCn1sc(N)c(C(=O)OCC)c1=S | -8% (inactive)
CC(=O)N1CCc2c(sc(NC(=O)c3ccc4c(c3)OCCO4)c2C#N)C1 | 18.2% (inactive)
COc1ccccc1NS(=O)(=O)c1cc(NC(=O)C(C)C)ccc1N1CCCCC1 | 41.2% (inactive)
CN(C)CCC(=O)c1cccc(Br)c1 | 24% (inactive)
Cc1nnsc1SCC(=O)O | -12.4% (inactive)
Oc1ccccc1/C=C/c1noc(-c2ccccc2O)n1 | -7% (inactive)
COc1ccc(/C=N/Nc2cc(C)nc(N)n2)cc1 | 12.1% (inactive)
Cc1ccc2cc(C(c3nnnn3C3CCCC3)N3CCOCC3)c(=O)[nH]c2c1C (centres undefined) | -2.5% (inactive)
COC(=O)C(C(C)=O)C1=C/C(=N\S(=O)(=O)c2ccc(C)cc2)c2ccccc2C1=O (centres undefined) | 22.1% (inactive)
O=C(CCc1nnc(C2CCCCC2)o1)NCc1ccc(F)c(F)c1 | -5.7% (inactive)
COc1ccc(CN2C(=O)NC3(CCOc4ccccc43)C2=O)cc1F (centres undefined) | 7.7% (inactive)
CCN(c1ccccc1)S(=O)(=O)c1ccc(OC)c(NC(=O)CNC)c1 | 7.5% (inactive)
CC(C)CN(C(=O)CN1CCC(C)CC1)c1c(N)n(CC(C)C)c(=O)[nH]c1=O | -5.2% (inactive)
COc1ccc(O)c(/C=N/c2sc(C)c(C)c2C#N)c1 | 53.8% (active)
Cc1cc(C(C)(C)C)c(O)c(C(C)(C)C)c1 | 0% (inactive)
CCOC(=O)c1c(N)sc(N)c1C(=O)OCC | 60.1% (active)
CC(=O)Nc1cc2nn(-c3ccccc3)nc2cc1Cl | 0.2% (inactive)

SMILES | inhibition
CC1CCc2c(sc(NC(=O)COC(=O)C3CCCO3)c2C#N)C1 (centres undefined) | -3.7% (inactive)
OCc1ccc(O)c2ncccc12 | 27% (inactive)
CCc1cc(C(=O)NNC(=S)Nc2ccccc2C)cs1 | -8.6% (inactive)
COc1ccc(OC)c(C2CC(=O)N3CN(c4ccccc4F)CSC3=C2C#N)c1 (centres undefined) | 57.3% (active)
CCOc1ccc(NC(=S)Nc2ccc(OCC)cc2)cc1 | 7.6% (inactive)
COC(=O)c1ccc(-c2nc(-c3ccc(Br)o3)no2)cc1 | 10.6% (inactive)
Cc1ccc(/C=N\NC(=O)C2COc3cc4ccccc4cc3O2)o1 (centres undefined) | 5% (inactive)
CC(Oc1ccccc1)C(=O)N1CCN=C1SCc1ccccc1 (centres undefined) | -6.4% (inactive)
CCOC(=O)N1CCN(Cc2ccccc2Cl)CC1 | 4.4% (inactive)
Nc1ccccc1NC1CCCCC1 | 64.3% (active)
CC1(C)CC(N2CCCC2)=CC(=[N+]2CCCCC2)C1 | 12.6% (inactive)
CC(C(=O)Nc1ncccn1)(c1ccccc1)c1ccccc1 | 0.1% (inactive)
CCCOC(=O)c1c(N)sc(C(=O)OCC)c1C | 2.1% (inactive)
CNC(=O)CN1C(=O)c2cccc3cccc1c23 | -1.5% (inactive)
CCOc1ccc(CCNC(=O)CSc2nn(-c3ccc(C)c(Cl)c3)c(=S)s2)cc1OCC | 8.9% (inactive)
O=C(Nc1cc(N2CCOCC2)ncn1)NC1(C(F)(F)F)Oc2ccccc2O1 | 35.5% (inactive)
COc1ccc(CC(=O)OCC(=O)NC(=O)NC(C)C)cc1 | 9% (inactive)
C[N+]1=C(/C=C/Nc2ccccc2Cl)C(C)(C)c2ccccc21 | 78.4% (active)
C/C(=N\NC(=O)CCc1c[nH]c2ccccc12)c1ccc([N+](=O)[O-])cc1 | 7.7% (inactive)
CCOC(=O)c1ccc(N=C2NC(=O)CS2)cc1 | 10.2% (inactive)
O=C(Nc1nccs1)NC1CCCCC1 | -3% (inactive)
C/C(=N\NC(=O)COc1ccc(C(C)(C)C)cc1)c1ccc2c(c1)OCCO2 | 19% (inactive)
O=C(Nn1cnnc1)c1ccc(Br)s1 | -17.3% (inactive)
C=CCNC(=O)c1cc(C(=O)C(C)c2ncc(C(F)(F)F)cc2Cl)c[nH]1 (centres undefined) | 0.9% (inactive)
COC(=O)c1ccc(OC(=O)c2ccco2)cc1 | -5% (inactive)

SMILES | inhibition
c1ccc(C2=Nn3c(nnc3-c3n[nH]c4c3CCC4)SC2)cc1 | 8% (inactive)
O=C1Nc2ccccc2C(O)(C(=O)NCc2ccco2)N1c1ccccc1 (centres undefined) | 1.5% (inactive)
CC(CSc1nnnn1-c1ccccc1)Cn1c(N2CCCC2)nc2c1c(=O)[nH]c(=O)n2C (centres undefined) | 1.7% (inactive)
O=C(CCN1C(=O)C2CC=CCC2C1=O)N1CCN(c2ccccn2)CC1 (centres undefined) | -3.3% (inactive)
COc1ccc(OCc2n[nH]c(=S)n2N)cc1 | 80.7% (active)
N#Cc1cccc(N=Cc2c(O)ccc3ccccc23)c1 | 39.3% (inactive)
COc1c(/C=N/Nc2ccc([N+](=O)[O-])cc2[N+](=O)[O-])c(C)nn1-c1ccccc1 | 8.9% (inactive)
Cc1ccc(Nc2c(F)c(F)c(F)c(F)c2C(=O)O)cc1 | -24% (inactive)
N#Cc1c(N2CCCC(O)C2)nc(N)c2c(N)nc3c(c12)CC(=O)N3C12CC3CC(CC(C3)C1)C2 (centres undefined) | 64.7% (active)
CCSC1=NC2(CCCCC2)Nc2sc3c(c21)CCCC3 | -35% (inactive)
COc1ccc(-c2nc(N)n[nH]2)cc1OC | 2.2% (inactive)
CN(/N=C/c1ccc(Br)o1)C1=NS(=O)(=O)c2ccccc21 | -7.5% (inactive)
O=C(CNC(=O)c1cccs1)NCC(=O)OCc1cccc(Cl)c1 | 4.5% (inactive)
Nc1nc(-c2ccccc2)c(-c2ccccc2)s1 | -1.1% (inactive)
COc1ccc(-c2csc(NC(=O)C3CC(=O)N(c4ccc5c(c4)OCCO5)C3)n2)cc1 (centres undefined) | 5.8% (inactive)
Cc1nc(SC(C(=O)c2ccccc2)c2ccccc2)n[nH]1 (centres undefined) | 2% (inactive)
O=C(CCc1ccccc1)OCC(=O)c1cccc([N+](=O)[O-])c1 | 3.7% (inactive)
CCNc1nc(NCC)nc(N/N=C/c2ccc(Br)cc2)n1 | -0.7% (inactive)
CC(C)N(C(=O)Nc1ccc2nccnc2c1)C(C)C | 65.4% (active)
C/C(=N\NC(=O)c1ccc([N+](=O)[O-])cc1)c1c(O)cc(C)oc1=O | -40.7% (inactive)
O=c1[nH]c2cc3c(cc2cc1CN(Cc1cccnc1)C(=S)NCc1ccco1)OCCO3 | 59.7% (active)
COc1ccccc1-n1c(SCC(=O)NCc2ccc3c(c2)OCO3)nc2cc([N+](=O)[O-])ccc21 | 59.9% (active)
Cc1cc(C)n2ncnc2n1 | 5.9% (inactive)
COc1ccc(N2CCC(CNS(=O)(=O)c3cccc(C(F)(F)F)c3)C2)cc1 (centres undefined) | 65.5% (active)
